Assay in all cases: NCI-60 one-dose screen, 48 h (100 = growth as untreated, 0 = no growth, -100 = all killed)
What all share (settings): 10 µM unless noted

Assay [1] has as its system HCT-15 colon.
The subject of assay [2] is HT29 colon.
Assay [3] relates to SNB-75 CNS.
The test system of assay [4] is SNB-19 CNS.
In assay [5] the test system is U251 CNS.
The test system of assay [6] is PC-3 prostate.
Assay [7] concerns SK-MEL-5 melanoma.
Assay [8] relates to UACC-62 melanoma.
In assay [9] the test system is SK-MEL-28 melanoma.
The test system of assay [10] is LOX IMVI melanoma.

SMILES strings stand for the structures. Several values for one entry are separate records, joined by “and”; a condition that tells them apart may be missing. Equal values may be shown once. The panel holds about 83,000 compounds, 20% with a hit somewhere; the sample as a whole holds those more often.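 Interpretation: 100, growth as untreated; towards 0, rising growth inhibition; 0, no net growth; 0 to -100, cell death. Compounds scoring below 10 were considered active.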 A number with no mark means an inactive call. Activity calls are given as the source filed them.

Consider `CC(C)(C)OC(=O)CC1(O)CCCCC1`, for which the growth in assay [1] is 105%; in assay [2], 111%; in assay [3], 90.8%; in assay [4], 106%; in [5], 104%; in [6] it was 96.8%. Besides, the growth in [7] was 95.7%; in assay [8], 103%; in [9], 105%.

On to `Nc1ccc(O)c(C(=O)O)c1`, for which the growth in assay [1] is 97.3% and 107% and 99.2%; in assay [2], 111% and 113% and 115%; in assay [3], 74.4% and 97.2% and 94.7%; in [4], 91.9% and 104% and 117%; in assay [5] it was 74.5% and 101%; in assay [6], 89.6% and 105%. The growth in assay [7] was 93.4% and 94.1% and 108%; in assay [8] it was 91.3% and 102% and 84.2%; in assay [9] it was 94.7% and 116% and 115%.

On to `O=[N+]([O-])c1ccc(NC(c2ccccc2)c2ccc3cccnc3c2O)cc1` (stereo not given), for which the growth is 32.5% in assay [1]; 26% in [2]; 47.3% in assay [3]; 21.2% in [4]; 12.3% in [5]; 30.3% in [6]. The growth in assay [7] is -1.02% (active); in [8] it was -4.08% (active); in assay [9] it was 27.7%.

Take `Nc1c(Cl)cc2c(c1Br)C(=O)c1ccccc1C2=O`: the growth is 88.9% in assay [1]; 100% in assay [2]; 94.2% in assay [3]; 88.8% in assay [4]; 95.8% in assay [5]; 97.7% in assay [6]. Also, the growth in assay [7] was 89.4%; in assay [8], 77%; in [10], 94.2%; in [9], 113%.

Take `O=C(O)/C=C/C=C/c1ccccc1`: the growth was 102% and 108% in [1]; 100% and 103% in assay [2]; 103% and 98.4% in [3]; 97.1% and 100% in assay [4]; 106% and 96.9% in [5]; 97.4% and 101% in assay [6]. Also, the growth was 102% and 94.7% in [7]; 96.1% and 102% in [8]; 103% and 109% in [9].

As for `OC(CC(c1ccccc1)c1cccc2ccccc12)(c1ccccc1)c1ccccc1` (stereo not given), the growth in [1] is 78.9% and 68.3%; in [2], 68.2% and 52.6%; in [3], 103% and 74.6%; in assay [4], 95.5% and 94.7%; in assay [5], 90.4% and 87.7%; in [6], 60.6% and 56.4%. Further, the growth in assay [7] is 88.3% and 95.5%; in assay [8], 76.7% and 79.4%; in assay [9] it was 95.8% and 100%.

For `CC(C)(C)C1CCC(=NO)CC1` (stereo not given), the growth in assay [1] is 106%; in assay [2], 95%; in assay [3] it was 85.6%; in [4], 96%; in assay [5], 99.9%; in assay [6], 86.7%. The values for the growth in assay [7], in [8] and in assay [9] were 104%, 99.4% and 110%, respectively.

As to `COc1ccc2oc3cc(NCCN(C)C)ccc3c(=O)c2c1`, the growth was 90.6% and 67% in assay [1]; 69.8% and 53% in [2]; 87.2% and 81.5% in [3]; 92.7% and 76.1% in [4]; 76.7% in assay [5]; 83.6% and 70.9% in [6]. For the same compound, the growth in [7] is 93.3% and 75.5%; in assay [8], 100% and 101%; in assay [9], 96.1% and 91.3%.

Take `Nc1ccc(Cl)c(S(=O)(=O)O)c1`: the growth in [1] is 101%; in [2], 105%; in [3], 93.3%; in [4] it was 94.4%; in [5], 99.8%; in [6], 108%. The growth is 101% in assay [7], 102% in assay [8] and 106% in assay [9].

Consider `CCC(C)(O)CCC(C)(O)CC` (stereo not given), for which the growth in assay [1] is 112%; in assay [2], 113%; in assay [3], 108%; in assay [4], 105%; in [5] it was 104%; in assay [6], 98.6%. Also, the results for the growth in [7], in assay [8] and in [9] were 104%, 108% and 124%, respectively.

Take `CC(O)CCNC(c1ccccc1)C(O)c1ccccc1` (stereo not given): the growth was 109% in assay [1]; 97.3% in assay [2]; 96.5% in assay [3]; 103% in assay [4]; 106% in [5]; 94.8% in [6]. Also, the figures for the growth in assay [7], in assay [8] and in [9] were 109%, 108% and 112%, respectively.

On to `CCOC(C)=N`, for which the growth in assay [1] is 105%; in [2], 102%; in assay [3], 93.2%; in assay [4], 104%; in assay [5], 104%; in [6], 99.3%. For the same compound, the growth in assay [7] is 109%; in assay [8], 102%; in assay [10], 100%; in assay [9], 112%.
